# High-throughput results as filed in PubChem.
# The list is not random: actives were taken first. Their share in the collection is about 8.1%.
# ClpP mod: qHTS Assay for Activators of ClpP; ATP-dependent Clp protease proteolytic subunit (Bacillus subtilis (strain 168)), P80244; purified B. subtilis ClpP, FRET peptide cleavage, 20 min; Potency, µM (top dose mostly 57.5 µM), inactives show at the top dose activity change, negative = active; actives 1.9% (n = 340,000); AID 651965, 2013; active = well fitted falling curve with a large enough effect; inconclusive = small, poorly fitted or top-dose-only effect; inactive = no such curve, though single readings can be large or run the other way; note: the source files actives as falling curves though it sought activators and does not explain the sign; nearly all actives have a fitted effect of over 65% in size
# Target sequence (P80244 whole entry, looked up): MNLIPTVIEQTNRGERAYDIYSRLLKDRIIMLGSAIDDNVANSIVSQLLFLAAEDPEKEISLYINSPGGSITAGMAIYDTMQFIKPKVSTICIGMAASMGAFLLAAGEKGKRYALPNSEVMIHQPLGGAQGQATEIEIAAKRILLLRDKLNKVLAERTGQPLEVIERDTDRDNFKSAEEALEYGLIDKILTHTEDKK
#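 ClpP 10 microg/mL final, pH 8 Tris/KCl buffer with BSA, glycerol, Tween-20; compound pinned in; FRET-FV substrate; RT 20 min; Ex320/Em430; ΔFRET vs ADEP 5.8 microM, DMSO, no enzyme.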
# Gal4-VP16 FLuc: counter-screen for ROR gamma inhibitors: Gal4-VP16 reporter; actives 3.5% (n = 310,000); Potency, µM (series often up to 53.6 µM), inactives show at the highest dose activity, negative = inhibition, usual class: inhibitors; AID 2546; Drosophila S2 Gal4-VP16 UAS-luciferase, luminescence, 20 h;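 note: Gal4-VP16 expression switched on by copper sulfate through the metallothionein promoter; % is set by controls: 0 for no effect and ±100 for the full control effect; nearly all actives have a fitted effect of over 50% in size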
# RORgamma inh: inhibitors of mouse ROR gamma transcriptional activity | P51450 | Drosophila S2 Gal4-RORgamma UAS-luciferase reporter, 20 h | Potency, µM (titrated, usually from 53.6 µM), for inactives: top-dose activity change, negative = inhibition, usual class: inhibitors | actives 5.4% (n = 310,000); note: % is set by controls: 0 for no effect and ±100 for the full control effect; nearly all actives have a fitted effect of over 60% in size
#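 Stably transfected Drosophila Schneider cells are the test system, with ROR gamma fused to Gal4 and luciferase under UAS control; luminescence is read after 20 hr of 700 uM copper sulfate induction at ambient temperature.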
# PINK1 modulator: modulators of PINK1 expression. Potency, µM (titrated, usually from 76.6 µM), inactives show at the highest dose activation (PINK1 increase), most hits filed as activators. PINK1 immunofluorescence, high-content cytometry, 24 h. actives 0.2% (n = 410,000); active = well fitted activation curve with a large enough effect; inconclusive = small, poorly fitted or top-dose-only effect; cell line not stated here; note: % of control where 0% means no effect; nearly all actives have a fitted effect of over 65% in size
#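 Cells are seeded, rested 12 hours, then given compound at five concentrations or DMSO for 24 hours. After fixation, blocking and antibody staining, PINK1 amount and mitochondrial localization are scored; CCCP serves as control.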
# Epigenetic derep: epigenetic control regulation, reporter derepression | murine LDR cells, GFP reporter derepression, 30 h | Potency, µM (top dose mostly 53.9 µM), without a hit: at the top dose GFP activation, most hits filed as activators | actives 0.2% (n = 280,000) | AID 1865; note: % of control where 0% means no effect; nearly all actives have a fitted effect of over 60% in size
#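 Murine LDR cells carrying a silenced, genomically integrated CMV-driven GFP reporter were exposed to compound for 30 hours at 37 C. After PBS washes, GFP-positive cells (20–120 um objects) were counted by laser-scanning microplate cytometry.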
# Sfp PPTase inh: blocks B. subtilis Sfp PPTase activity | Q9F4F7 | Potency, µM, without a hit: largest response in the series, negative = inhibition, most hits filed as inhibitors | actives 3.5% (n = 310,000) | Biochemical Sfp PPTase activity, qHTS;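 note: the enzyme is Sfp with the accession as filed and its product quenches rhodamine fluorescence; 0% = enzyme reaction without inhibitor and -100% = no enzyme wells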
#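 Step 1, compound plus 15 nM Sfp-PPTase, 15 min, room temperature. Step 2, add rhodamine-CoA (5 uM) and BHQ-2-YbbR (12.5 uM). Step 3, read 525/598 nm fluorescence at 0 and 30 min.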
# Active calls of the source: *; ? = inconclusive; nt = no result shown; ! = not active in a repeat; [ ] = remark or other dose. Unless noted, calls come from the whole dose curve; as a rule, active = well fitted curve in the direction sought with a large enough effect; inconclusive = small, poorly fitted or top-dose-only effect, or another doubt; inactive = no such curve, though single readings can be large; an effect the other way counts as inactive or inconclusive. Potency is the fitted concentration of half-maximal effect.
SMILES,ClpP mod,Gal4-VP16 FLuc,RORgamma inh,PINK1 modulator,Epigenetic derep,Sfp PPTase inh
COc1ccc(CC(=O)Nc2nnc(-c3cccc([N+](=O)[O-])c3)s2)cc1,-2%,4%,3%,-1%,3%,3%
Cc1c(N2C(=O)/C(=C\c3ccccc3O)SC2=S)c(=O)n(-c2ccccc2)n1C,3%,?,?,2%,-1%,13µM*
COc1cccc(CNC(=O)c2cc3c(C)nc4ccccc4c3o2)c1,-16%,?,32%,1%,0%,13%
COc1ccc(CCNC(=O)c2cc3n(n2)CCCN(Cc2ccc(C)cc2)C3=O)cc1OC,1%,nt,nt,1%,0%,nt
O=[N+]([O-])c1cc(-c2ncccn2)c([N+](=O)[O-])s1,1%,7.1µM*,4µM*,0%,0%,?
O=C(NC1CC(=O)N(c2ccc(F)cc2)C1)C(c1ccccc1)c1ccccc1 (stereo not drawn),1%,nt,nt,0%,6%,nt
CC1=CC(=O)C(C(C)C)=C/C1=N/OC(=O)c1cccc([N+](=O)[O-])c1,1%,?,1µM*,-2%[38.3 µM],-3%,?
O=C(CSc1nnc2scc(-c3ccccc3)n12)Nc1nsc(-c2ccccc2)n1,1%,?,15%,0%[38.3 µM],3%,32µM*
COc1ccc(Cl)cc1NC(=O)Cn1cnc2sc(C)c(S(=O)(=O)N3CCN(c4ccccc4OC)CC3)c2c1=O,0%,nt,nt,1%,2%,nt
COc1ccccc1/C(O)=C(\C#N)c1nc2ccccc2[nH]1,nt,-7%,1.4µM*,13%,-4%,13%
CCOC(=S)N/C(=N\S(C)(=O)=O)c1ccccc1,-2%,-3%,-30%,0%,6%,20µM*
O=C(N/N=C/c1cccnc1)c1sc2ccccc2c1Cl,-1%,25µM*,13µM*,1%,nt,-1%
O=C(/C=C/c1ccco1)Nc1ccc2c(c1)OCO2,0%,5%,-24%,6%,1%,40µM*
O=C1CC(c2ccc3c(c2)OCCO3)Oc2ccccc21 (stereo not drawn),1%,-6%,-12%,0%,nt,-3%
CCc1ccc(CNC(=O)CCCN2C(=O)c3cccnc3Oc3ccc(Cl)cc32)cc1,0%,nt,nt,-1%,0%,nt
Cc1[nH]c(=S)sc1Cc1ccc(F)cc1,1%,10µM*,4µM*,0%,0%,-19%
COc1ccc(C2CC3(CC(C)(C)NC(=S)N3)Oc3cc(O)cc(C)c32)cc1OC (stereo not drawn),nt,27%,?,1%,4%,12%
O=C(NCC1CCCO1)c1ccccc1 (stereo not drawn),-2%,1%,-12%,-2%,-1%,-4%
Cc1ccccc1N1CN(Cc2ccco2)CNC1=S,-7%,?,10µM*,-1%,0%,7%
COC(=O)c1c(C)n(-c2ccc(OC)cc2)c2ccc(O)cc12,-20%,-17%,-38%,6%,1%,45µM*
S=c1[nH]nc(C2CCCCC2)n1/N=C/c1cccc(Br)c1,1%,-13%,2µM*,5%,nt,15%
Cc1ccccc1C(=O)NCC(=O)NNC(=S)NC(=O)c1ccccc1,-1%,-12%,?,1%,-1%,-3%
C=CCn1c(CSc2nnc(-c3ccccc3)n2C)n[nH]c1=S,nt,4%,20%,0%,-2%,?
Cc1ccc(C(=O)Oc2cc(-c3ccc4c(c3)OCO4)cc(=O)c3c(C)oc(C)c23)cc1,0%,nt,nt,0%,1%,nt
COc1cc2cc(C(c3nnnn3C3CCCC3)N3CCCCC3)c(=O)[nH]c2cc1OC (stereo not drawn),22µM*,2%,-7%,?,-1%,5%
CSCc1cc(N(C)C)nc(SCc2ccc(Cl)c(Cl)c2)n1,-2%,?,11µM*,-4%[38.3 µM],0%,-11%
